Measured values taken from the supplement of paper PMC3545927.
The other results are listed elsewhere or left out. The true hit rate is not given.

Molecular target: furin, P09958
Test: furin cleavage Z-score vs untreated control; higher = more cleavage, active = 3.5 or more, inactive = 1 or less, 8 variable residues between constant flanks
In short: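 Purified furin cleaved 8-mer peptides that were fused to a cDNA oligonucleotide and held on magnetic beads by their N-terminus. Each 0.01 ml reaction used a 1:10 enzyme:substrate ratio in 50 mM HEPES pH 7.5 with CaCl2 and NaCl and ran 7.5, 15 or 30 min. Released DNA was adapter-tagged by PCR and sequenced, and read counts gave abundance. The cleavage Z-score came from log counts against furin-free reactions, lowess-adjusted and scaled by median absolute deviation.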

furin, P09958, sequence (P09958 whole entry): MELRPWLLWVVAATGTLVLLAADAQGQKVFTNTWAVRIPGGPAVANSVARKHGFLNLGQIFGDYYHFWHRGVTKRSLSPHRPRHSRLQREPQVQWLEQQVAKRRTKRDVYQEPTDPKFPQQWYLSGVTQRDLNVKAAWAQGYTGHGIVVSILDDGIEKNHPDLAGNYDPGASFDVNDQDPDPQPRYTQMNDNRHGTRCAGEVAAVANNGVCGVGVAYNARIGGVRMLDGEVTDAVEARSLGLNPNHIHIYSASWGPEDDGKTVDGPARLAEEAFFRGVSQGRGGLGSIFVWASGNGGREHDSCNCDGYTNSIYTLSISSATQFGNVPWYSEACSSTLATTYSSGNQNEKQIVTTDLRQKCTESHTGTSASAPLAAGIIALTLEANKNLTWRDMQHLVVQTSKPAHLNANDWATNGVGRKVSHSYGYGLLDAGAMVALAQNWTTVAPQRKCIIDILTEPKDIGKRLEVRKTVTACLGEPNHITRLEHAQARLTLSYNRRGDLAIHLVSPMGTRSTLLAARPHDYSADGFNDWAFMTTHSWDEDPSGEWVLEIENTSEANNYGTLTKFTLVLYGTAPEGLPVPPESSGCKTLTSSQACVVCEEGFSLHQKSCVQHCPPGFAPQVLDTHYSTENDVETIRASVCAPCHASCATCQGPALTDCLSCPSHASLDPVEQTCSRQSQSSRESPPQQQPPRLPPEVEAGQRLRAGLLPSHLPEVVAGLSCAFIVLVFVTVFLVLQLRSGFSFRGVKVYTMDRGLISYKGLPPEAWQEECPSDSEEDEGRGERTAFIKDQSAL

Sequence	furin cleavage Z-score (7.5 min)	furin cleavage Z-score (15 min)	furin cleavage Z-score (30 min)
CALVAEEDERAGNASASA [HC1290]	-0.68 (inactive)	-1.05 (inactive)	-0.546 (inactive)
CASGMFDSSVAGNASASA [HC915]	-1.55 (inactive)	-0.578 (inactive)	-0.341 (inactive)
CAESIRMKRYAGNASASA [FS-765]	10.4 (active)	10.9 (active)	9.17 (active)
CAGEMEECSQAGNASASA [HC1796]	-0.269 (inactive)	1.03	0.391 (inactive)
CAESGRGKRYAGNASASA [FS-25]	2.19	4.19 (active)	6.23 (active)
CAGEMRKKRYAGNASASA [FS-780]	8.98 (active)	11.5 (active)	11.2 (active)
CAEVPCHRTSAGNASASA [HC2398]	0.843 (inactive)	-0.111 (inactive)	1.35
CARYDRQKRRAGNASASA [FS-866]	5.33 (active)	8.92 (active)	8.14 (active)
CAWRRRQKRRAGNASASA [FS-898]	11.1 (active)	12.6 (active)	10.1 (active)
CAQRDRQKRRAGNASASA [FS-558]	8.63 (active)	9.96 (active)	8.51 (active)
CAVLIDILAGAGNASASA [HC1084]	-1.68 (inactive)	-0.0246 (inactive)	-1.35 (inactive)
CALDLPPIIQAGNASASA [HC1599]	0.239 (inactive)	-0.216 (inactive)	-0.33 (inactive)
CATTVCSGSWAGNASASA [HC1870]	-0.934 (inactive)	-0.656 (inactive)	-0.569 (inactive)
CATTICSGSWAGNASASA [HC1864]	-0.759 (inactive)	-0.615 (inactive)	-0.31 (inactive)
CATTPCQGSWAGNASASA [HC79]	-0.663 (inactive)	0.917 (inactive)	-0.281 (inactive)
CAMECCSQHLAGNASASA [HC1720]	0.573 (inactive)	0.0768 (inactive)	0.728 (inactive)
CARRPRLSDRAGNASASA [FS-3059]	-0.769 (inactive)	-0.45 (inactive)	-0.545 (inactive)
CARRPRDDDSAGNASASA [FS-3057]	-0.221 (inactive)	-0.299 (inactive)	-1.38 (inactive)
CARRPRHAEQAGNASASA [FS-2781]	4.69 (active)	5.7 (active)	4 (active)
CARRPRGTMQAGNASASA [FS-1920]	4.44 (active)	4.25 (active)	6.42 (active)
CARSRRLAEQAGNASASA [FS-1933]	0.188 (inactive)	2.91	3.14
CAEEMEECSQAGNASASA [HC1792]	0.0451 (inactive)	-0.543 (inactive)	-0.411 (inactive)

Sequence	furin cleavage Z-score (7.5 min)	furin cleavage Z-score (15 min)	furin cleavage Z-score (30 min)
CASTKVPAAYAGNASASA [HC779]	-0.328 (inactive)	-0.544 (inactive)	0.327 (inactive)
CAPGALVVGVAGNASASA [HC1105]	-0.0947 (inactive)	0.679 (inactive)	-0.0726 (inactive)
CARKARFIHDAGNASASA [FS-2421]	2.71	4.77 (active)	7.1 (active)
CARKARFGSEAGNASASA [FS-2958]	0.624 (inactive)	0.0236 (inactive)	1.04
CARKYRFHGGAGNASASA [FS-1734]	0.847 (inactive)	-1.27 (inactive)	-0.103 (inactive)
CARKAREVCDAGNASASA [FS-1900]	5.27 (active)	5.4 (active)	4.27 (active)
CARKYRSNKGAGNASASA [FS-2703]	0.0213 (inactive)	0.138 (inactive)	1.58
CARKYREVFCAGNASASA [FS-2041]	0.9 (inactive)	2.75	2.7
CARKYRSHHDAGNASASA [FS-2428]	1.45	4.06 (active)	3.48
CADSTVTESDAGNASASA [HC1483]	-0.354 (inactive)	0.495 (inactive)	0.157 (inactive)
CASTPCSADLAGNASASA [HC2551]	1.45	0.00667 (inactive)	2.02
CANYTFALWRAGNASASA [HC1199]	-0.0905 (inactive)	-0.132 (inactive)	1.34
CAAGVDAETHAGNASASA [HC350]	-0.719 (inactive)	-1.77 (inactive)	-1.18 (inactive)
CAEVKTSTWVAGNASASA [HC2194]	0.637 (inactive)	-0.239 (inactive)	-1.95 (inactive)
CAMKARPEKSAGNASASA [FS-1139]	0.00638 (inactive)	-0.792 (inactive)	-2.08 (inactive)
CAKDSRLSRDAGNASASA [FS-1017]	-0.904 (inactive)	0.551 (inactive)	0.282 (inactive)
CATLSRKKRAAGNASASA [FS-567]	9.09 (active)	8.88 (active)	6.75 (active)
CANNSREKKAAGNASASA [FS-1378]	-0.625 (inactive)	-0.493 (inactive)	-0.698 (inactive)
CAVKARIKRMAGNASASA [FS-310]	8.88 (active)	10.6 (active)	7.99 (active)
CATLSRKSRDAGNASASA [FS-1173]	10.1 (active)	11.3 (active)	6.95 (active)
CAVKAAASKVAGNASASA [HC1406]	-0.468 (inactive)	1.05	-0.785 (inactive)
CADIPRYKRMAGNASASA [FS-1189]	6.09 (active)	5.32 (active)	5.91 (active)
